# In PubChem BioAssay (Tox21):
# “And” between values parts separate entries of the source, which are not always exact repeats. Equal values may be shown once. Results filed as inconclusive are left out. Where a call stands in place of a potency, no number is given. Where a structure was tested more than once in an assay, its records may differ in their call. The source made the active and inactive calls. Unless noted, calls come from the whole dose curve; as a rule, active = well fitted curve in the direction sought with a large enough effect in the repeat runs; inconclusive = weak or mixed curves; inactive = no such curve, though single readings can be large; an effect the other way counts as inactive or inconclusive.
# Tests used:
# [1] = qHTS assay to test for compound auto fluorescence at 535 nm (green) in HEK293 cells (AID 720680)
# [2] = qHTS assay to test for compound auto fluorescence at 460 nm (blue) in HEK293 cell free culture (AID 720681)
# How it was run: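 Blue fluorescence (Ex 405/Em 460 nm, triamterene-equivalent) was read immediately after pin transfer of compound or DMSO into medium (DMEM, 10% FBS) without cells.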
# [3] = qHTS assay to test for compound auto fluorescence at 535 nm (green) in HEK293 cell free culture (AID 720682)
# How it was run: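 DMEM + 10% FBS, cell-free; cpd or DMSO pinned in; Ex485/Em535 read; output as fluorescein-equivalent signal.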
# [4] = qHTS assay to test for compound auto fluorescence at 590 nm (red) in HEK293 cell free culture (AID 720683)
# How it was run: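 Red-channel autofluorescence of compounds in culture medium (DMEM, 10% FBS), no cells, measured at 540/590 nm. Rose Bengal sodium is the reference fluorophore for equivalence.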
# [5] = qHTS assay to test for compound auto fluorescence at 590 nm (red) in HepG2 cell free culture (AID 720684)
# How it was run: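 Plate contents were MEM with 10% FBS plus test compound or DMSO, no cells. Fluorescence was recorded with 540 nm excitation and 590 nm emission.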
# [6] = qHTS assay to test for compound auto fluorescence at 535 nm (green) in HepG2 cell free culture (AID 720686)
# [7] = qHTS assay to test for compound auto fluorescence at 460 nm (blue) in HepG2 cells (AID 720687)
# How it was run: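 Blue-channel autofluorescence (Ex/Em 405/460 nm, triamterene-equivalent) was measured after 1 hr compound exposure at 37 C, 5% CO2. Cells were HepG2, plated overnight at 37 C in MEM plus 10% FBS.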
# [8] = qHTS assay to identify small molecule antagonists of the glucocorticoid receptor (GR) signaling pathway - cell viability counter screen (AID 720693); note: nearly all actives have a fitted effect of over 55% in size
# [9] = qHTS assay for identifying genotoxic compounds that show differential cytotoxicity against isogenic chicken DT40 cell lines with known DNA damage response pathways - wild type cell line (AID 743012); note: nearly all actives have a fitted effect of over 60% in size
# How it was run: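 Quantitative HTS on parental DT40 cells: 40 h compound treatment at 37 C/5% CO2, with viability then determined by CellTiter-Glo luminescence. Values serve as the DNA repair-proficient reference for differential cytotoxicity.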
# [10] = qHTS assay for identifying genotoxic compounds that show differential cytotoxicity against isogenic chicken DT40 cell lines with known DNA damage response pathways - Rev3 mutant cell line (AID 743014); note: nearly all actives have a fitted effect of over 55% in size; note: potency is the fitted concentration of half-maximal effect
# [11] = qHTS assay for identifying genotoxic compounds that show differential cytotoxicity against isogenic chicken DT40 cell lines with known DNA damage response pathways - Rad54/Ku70 mutant cell line (AID 743015); note: nearly all actives have a fitted effect of over 60% in size; note: potency is the fitted concentration of half-maximal effect
# [12] = qHTS assay to identify small molecule antagonists of the androgen receptor (AR) signaling pathway - cell viability counter screen (AID 743033; note: nearly all actives have a fitted effect of over 45% in size)
# [13] = qHTS assay to identify small molecule antagonists of the androgen receptor (AR) signaling pathway using the MDA cell line - cell viability counter screen (AID 743041; note: nearly all actives have a fitted effect of over 45% in size)
# How it was run: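 R1881-driven MDA-kb2 AR-luc cells, 3,000/well, were dosed with library compounds for 16 h; cell health came from CellTiter-Fluor fluorescence in the reporter wells.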
# [14] = target: Glucocorticoid receptor (Homo sapiens) (UniProt P04150); assay: qHTS assay to identify small molecule antagonists of the glucocorticoid receptor (GR) signaling pathway (AID 720692; active = well fitted inhibition curve with a large enough effect in the signal ratio in the repeat runs, not every such curve was filed as active; the % refers to the signal ratio)
# How it was run: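 Fluorescence from cleaved LiveBLAzer B/G FRET substrate reports GRE-driven beta-lactamase in HeLa cells; compounds are tested against 5 nM dexamethasone (final) over 18 h at 37 C, substrate incubation 2 h at room temperature.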
# [15] = qHTS assay to test for compound auto fluorescence at 460 nm (blue) in HepG2 cell free culture (AID 720685)
# How it was run: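 Compound (23 nL) or DMSO pinned into cell-free MEM with 10% FBS; blue fluorescence read at 405/460 nm excitation/emission, expressed as auto-fluorescence equivalency to triamterene.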
# [16] = target: Glucocorticoid receptor (Homo sapiens) (UniProt P04150); assay: qHTS assay to identify small molecule agonists of the glucocorticoid receptor (GR) signaling pathway (AID 720691; active = well fitted activation curve with a large enough effect in the signal ratio in the repeat runs, not every such curve was filed as active; the % refers to the signal ratio)
# How it was run: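 Beta-lactamase reporter activity, read as fluorescence intensity, was measured in GR-bla HeLa cells exposed to compounds for 18 h at 37 C and then loaded with LiveBLAzer B/G FRET substrate for 2 h at room temperature.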
# [17] = target: Androgen receptor (Homo sapiens) (UniProt P10275); assay: qHTS assay to identify small molecule antagonists of the androgen receptor (AR) signaling pathway (AID 743035; active = well fitted inhibition curve with a large enough effect in the signal ratio in the repeat runs, not every such curve was filed as active; the % refers to the signal ratio)
# How it was run: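 Cell line: GeneBLAzer AR-UAS-bla GripTite (HEK293). Stimulus: R1881 added after compound. Exposure: 16 h, 37C, 5% CO2. Readout: LiveBLAzer B/G FRET fluorescence after 2 h at room temperature.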
# [18] = target: Androgen receptor (Homo sapiens) (UniProt P10275); assay: qHTS assay to identify small molecule agonists of the androgen receptor (AR) signaling pathway (AID 743036; active = well fitted activation curve with a large enough effect in the signal ratio in the repeat runs, with a control signal flat, not every such curve was filed as active; the % refers to the signal ratio)
# How it was run: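 Screening used 2,000 AR-bla HEK293 cells per well, treated 16 h at 37C with test compounds in DMSO alongside positive and DMSO-only controls; beta-lactamase activity was then read by LiveBLAzer B/G FRET fluorescence after 2 h at room temperature.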
# [19] = target: Androgen receptor (Homo sapiens) (UniProt P10275); assay: qHTS assay to identify small molecule agonists of the androgen receptor (AR) signaling pathway using the MDA cell line (AID 743040; note: nearly all actives have a fitted effect of over 20% in size); details: MDA-kb2 AR-luc cells, MMTV luciferase, 16 h; at 70.3 µM (top of the series); stronger effect = higher value
# How it was run: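 After a 5 h incubation at 37C and 0% CO2, MDA-kb2 reporter cells were dosed with compounds in DMSO and kept 16 h under the same conditions. Luciferase activity was then read as luminescence with ONE-Glo.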
# [20] = target: Androgen receptor (Homo sapiens) (UniProt P10275); assay: qHTS assay to identify small molecule antagonists of the androgen receptor (AR) signaling pathway using the MDA cell line (AID 743042; note: nearly all actives have a fitted effect of over 55% in size)
# How it was run: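 Antagonist mode: compounds plus R1881 agonist added to MDA-kb2 AR-luc cells, incubated 16 h at 37C. Luciferase reporter luminescence quantified, with multiplexed CellTiter-Fluor readout for cell viability.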
# Chain of Androgen receptor (Homo sapiens) (P10275 whole entry, looked up): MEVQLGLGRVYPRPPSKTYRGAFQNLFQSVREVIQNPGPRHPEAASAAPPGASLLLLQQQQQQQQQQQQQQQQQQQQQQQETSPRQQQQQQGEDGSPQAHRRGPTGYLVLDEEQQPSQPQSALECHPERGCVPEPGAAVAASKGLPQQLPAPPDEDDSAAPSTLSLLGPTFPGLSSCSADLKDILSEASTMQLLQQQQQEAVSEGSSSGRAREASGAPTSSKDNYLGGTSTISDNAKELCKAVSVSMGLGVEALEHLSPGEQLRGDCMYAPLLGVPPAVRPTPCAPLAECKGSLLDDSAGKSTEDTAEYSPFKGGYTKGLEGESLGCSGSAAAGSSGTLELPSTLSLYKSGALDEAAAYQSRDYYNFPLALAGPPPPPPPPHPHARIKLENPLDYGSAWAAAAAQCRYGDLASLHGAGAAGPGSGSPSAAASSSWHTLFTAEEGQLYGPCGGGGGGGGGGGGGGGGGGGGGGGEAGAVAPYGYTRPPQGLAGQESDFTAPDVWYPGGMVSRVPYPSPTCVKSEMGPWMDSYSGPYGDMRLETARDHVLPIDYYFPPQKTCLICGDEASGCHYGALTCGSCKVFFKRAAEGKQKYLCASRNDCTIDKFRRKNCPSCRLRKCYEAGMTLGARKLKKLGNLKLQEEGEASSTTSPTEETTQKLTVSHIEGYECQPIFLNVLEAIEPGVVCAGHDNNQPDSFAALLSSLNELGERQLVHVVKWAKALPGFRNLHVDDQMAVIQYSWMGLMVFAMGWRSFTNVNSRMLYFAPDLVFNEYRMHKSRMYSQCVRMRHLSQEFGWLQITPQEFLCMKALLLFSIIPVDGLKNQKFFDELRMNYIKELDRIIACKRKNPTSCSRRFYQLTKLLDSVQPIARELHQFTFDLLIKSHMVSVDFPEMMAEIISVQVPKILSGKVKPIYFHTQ
# Chain of Glucocorticoid receptor (Homo sapiens) (P04150 whole entry, looked up): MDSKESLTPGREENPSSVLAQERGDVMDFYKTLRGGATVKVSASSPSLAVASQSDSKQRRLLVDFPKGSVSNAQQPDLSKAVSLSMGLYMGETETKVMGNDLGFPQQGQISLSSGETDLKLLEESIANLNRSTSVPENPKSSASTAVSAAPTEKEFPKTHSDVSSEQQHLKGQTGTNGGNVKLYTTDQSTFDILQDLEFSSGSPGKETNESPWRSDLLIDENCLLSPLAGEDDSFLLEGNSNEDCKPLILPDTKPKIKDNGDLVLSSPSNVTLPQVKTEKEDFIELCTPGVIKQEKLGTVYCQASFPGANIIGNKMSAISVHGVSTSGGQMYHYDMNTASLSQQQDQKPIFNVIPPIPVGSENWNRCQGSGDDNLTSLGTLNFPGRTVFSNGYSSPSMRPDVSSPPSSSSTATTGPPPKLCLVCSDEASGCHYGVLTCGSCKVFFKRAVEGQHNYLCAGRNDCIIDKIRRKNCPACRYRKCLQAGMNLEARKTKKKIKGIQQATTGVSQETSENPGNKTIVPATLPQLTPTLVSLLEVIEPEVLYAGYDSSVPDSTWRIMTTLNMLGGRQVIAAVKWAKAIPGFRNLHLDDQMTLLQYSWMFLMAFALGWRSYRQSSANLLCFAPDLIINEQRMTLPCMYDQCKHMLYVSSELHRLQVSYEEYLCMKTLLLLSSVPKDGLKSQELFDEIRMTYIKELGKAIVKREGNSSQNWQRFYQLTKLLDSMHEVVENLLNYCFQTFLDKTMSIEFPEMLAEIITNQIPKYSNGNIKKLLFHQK
smiles,measurement,setting,value
CN1CCCC1=O,outcome,[1],inactive
same,Potency,[2],inactive
same,outcome,[3],inactive
same,outcome,[4],inactive
same,outcome,[5],inactive
same,outcome,[6],inactive
same,Potency,[7],inactive
same,Potency,[8],inactive
same,Potency,[9],inactive
same,Potency,[10],inactive
same,Potency,[11],inactive
same,Potency,[12],inactive
same,Potency,[13],inactive
CC(=O)c1nccs1,outcome,[1],inactive
same,Potency,[2],inactive
same,outcome,[3],inactive
same,outcome,[4],inactive
same,outcome,[5],inactive
same,Potency,[7],inactive
same,Potency,[14],inactive
same,Potency,[8],inactive
same,Potency,[9],inactive
same,Potency,[10],inactive
same,Potency,[11],inactive
same,Potency,[12],inactive
same,Potency,[13],inactive
O=C(c1ccccc1)c1ccc(O)c(O)c1O,outcome,[1],inactive
same,Potency,[2],inactive
same,outcome,[3],inactive
same,outcome,[4],inactive
same,outcome,[5],inactive
same,Potency,[15],inactive
same,Potency,[7],inactive
same,Potency,[14],inactive
same,Potency,[8],inactive
same,Potency,[10],61.1 µM (active)
same,Potency,[11],61.1 µM (active)
same,Potency,[12],inactive
same,Potency,[13],inactive
CCCCCCCCCCCC(=O)N(C)CC(=O)O,outcome,[1],inactive
same,Potency,[2],inactive
same,outcome,[3],inactive
same,outcome,[4],inactive
same,Potency,[7],inactive
same,"activity change, negative = inhibition",[14],-13% [at 7.04 µM] (inactive)
same,Potency,[8],inactive
same,Potency,[10],66.4 µM (active)
same,"activity, negative = cytotoxicity",[10],3.78% [at 8.53 µM] (inactive)
same,Potency,[11],66.4 µM (active)
same,"activity change, negative = cytotoxicity",[11],-12.4% [at 8.55 µM] (inactive)
same,"activity change, negative = cytotoxicity",[12],1.79% [at 7.04 µM] (inactive)
same,Potency,[13],inactive
OC[C@H]1O[C@@H](Oc2ccc(O)cc2)[C@H](O)[C@@H](O)[C@@H]1O,outcome,[1],inactive
same,Potency,[2],inactive
same,outcome,[3],inactive
same,outcome,[4],inactive
same,Potency,[15],inactive
same,Potency,[7],inactive
same,Potency,[8],inactive
same,Potency,[9],inactive
same,Potency,[10],inactive and 30.6 µM (active)
same,Potency,[11],inactive
same,Potency,[12],inactive
same,Potency,[13],inactive
NCCNCCNCCN,outcome,[1],inactive
same,Potency,[2],inactive
same,outcome,[3],inactive
same,outcome,[4],inactive
same,outcome,[6],inactive
same,Potency,[7],inactive
same,outcome,[16],inactive
same,Potency,[14],inactive
same,Potency,[8],inactive
same,Potency,[9],inactive
same,Potency,[10],inactive
same,Potency,[11],inactive
same,Potency,[12],inactive
same,Potency,[13],inactive
Cc1cc(C)cc(O)c1,outcome,[1],inactive
same,Potency,[2],inactive
same,outcome,[3],inactive
same,outcome,[4],inactive
same,outcome,[6],inactive
same,Potency,[7],inactive
same,Potency,[14],inactive
same,Potency,[8],inactive
same,Potency,[9],inactive
same,Potency,[10],inactive
same,Potency,[11],inactive
same,Potency,[12],inactive
same,Potency,[13],inactive
C=CC(C)(C)C,outcome,[1],inactive
same,Potency,[2],inactive
same,outcome,[3],inactive
same,outcome,[4],inactive
same,Potency,[15],inactive
same,outcome,[6],inactive
same,Potency,[7],inactive
same,Potency,[14],inactive
same,Potency,[8],inactive
same,Potency,[9],inactive
same,Potency,[10],inactive
same,Potency,[11],inactive
same,Potency,[12],inactive
same,Potency,[13],inactive
CCOC(=O)CC(=O)OCC,outcome,[1],inactive
same,Potency,[2],inactive
same,outcome,[3],inactive
same,outcome,[4],inactive
same,Potency,[15],inactive
same,outcome,[6],inactive
same,Potency,[7],inactive
same,outcome,[16],inactive
same,Potency,[14],inactive
same,Potency,[8],inactive
same,Potency,[9],inactive
same,Potency,[10],inactive
same,Potency,[11],inactive
same,Potency,[12],inactive
same,Potency,[13],inactive
O=[N+]([O-])c1ccccc1C(F)(F)F,outcome,[1],inactive
same,Potency,[2],inactive
same,outcome,[3],inactive
same,outcome,[4],inactive
same,outcome,[6],inactive
same,Potency,[7],inactive
same,Potency,[8],inactive
same,Potency,[9],inactive
same,Potency,[10],inactive
same,Potency,[11],inactive
same,Potency,[12],inactive
same,Potency,[17],inactive
same,Potency,[18],inactive
same,activity change,[19],0.939% (inactive) and 0.0136% (inactive)
same,Potency,[13],inactive
same,Potency,[20],inactive
COC(=O)/C=C\C(=O)OC,outcome,[1],inactive
same,Potency,[2],inactive
same,outcome,[3],inactive
same,outcome,[4],inactive
same,Potency,[15],inactive
same,Potency,[7],inactive
same,outcome,[16],inactive
same,Potency,[8],inactive
same,Potency,[9],inactive
same,Potency,[10],inactive
same,Potency,[11],inactive
same,Potency,[12],inactive
same,Potency,[13],inactive
C=C(C)CC(C)(C)C,outcome,[1],inactive
same,Potency,[2],inactive
same,outcome,[3],inactive
same,outcome,[4],inactive
same,Potency,[15],inactive
same,outcome,[6],inactive
same,Potency,[7],inactive
same,Potency,[14],inactive
same,Potency,[8],inactive
same,Potency,[9],inactive
same,Potency,[10],inactive
same,Potency,[11],inactive
same,Potency,[12],inactive
same,Potency,[13],inactive
Cc1cccc(C)c1[N+](=O)[O-],outcome,[1],inactive
same,Potency,[2],inactive
same,outcome,[3],inactive
same,outcome,[4],inactive
same,Potency,[15],inactive
same,outcome,[6],inactive
same,Potency,[7],inactive
same,outcome,[16],inactive
same,Potency,[8],inactive
same,Potency,[9],inactive
same,Potency,[10],inactive
same,Potency,[11],inactive
same,Potency,[12],inactive
same,Potency,[13],inactive
Nc1cccc(N)n1,outcome,[1],inactive
same,Potency,[2],inactive
same,outcome,[3],inactive
same,outcome,[4],inactive
same,Potency,[15],inactive
same,Potency,[8],inactive
same,Potency,[9],inactive
same,Potency,[10],inactive
same,Potency,[11],inactive
same,Potency,[12],inactive
same,Potency,[13],inactive
N#CCC(=O)O,outcome,[1],inactive
same,Potency,[2],inactive
same,outcome,[3],inactive
same,outcome,[4],inactive
same,Potency,[15],inactive
same,outcome,[6],inactive
same,Potency,[7],inactive
same,outcome,[16],inactive
same,Potency,[14],inactive
same,Potency,[8],inactive
same,Potency,[9],inactive
same,Potency,[10],inactive
same,Potency,[11],inactive
same,Potency,[12],inactive
same,Potency,[13],inactive
CC/C(C)=N/O,outcome,[1],inactive
same,Potency,[2],inactive
same,outcome,[3],inactive
same,outcome,[4],inactive
same,Potency,[15],inactive
same,Potency,[7],inactive
same,Potency,[14],inactive
same,Potency,[8],inactive
same,Potency,[9],inactive
same,Potency,[10],inactive
same,Potency,[11],inactive
same,Potency,[12],inactive
same,Potency,[13],inactive
CS(=O)(=O)c1ccc(Cl)cc1,outcome,[1],inactive
same,Potency,[2],inactive
same,outcome,[3],inactive
same,outcome,[4],inactive
same,Potency,[15],inactive
same,outcome,[6],inactive
same,Potency,[7],inactive
same,outcome,[16],inactive
same,Potency,[14],inactive
same,Potency,[8],inactive
same,Potency,[9],inactive
same,Potency,[10],inactive
same,Potency,[11],inactive
same,Potency,[12],inactive
same,Potency,[13],inactive
OCc1ccc(Cl)cc1Cl,outcome,[1],inactive
same,Potency,[2],inactive
same,outcome,[3],inactive
same,outcome,[4],inactive
same,Potency,[15],inactive
same,Potency,[7],inactive
same,Potency,[8],inactive
same,Potency,[9],inactive
same,Potency,[10],inactive
same,Potency,[11],inactive
same,Potency,[12],inactive
same,Potency,[13],inactive
